Results filed as inconclusive are left out. Calls of active or inactive are those of the source. Unless noted, calls come from the whole dose curve; as a rule, active = well fitted curve in the direction sought with a large enough effect in the repeat runs; inconclusive = weak or mixed curves; inactive = no such curve, though single readings can be large; an effect the other way counts as inactive or inconclusive.
Tests used:
[1] = qHTS assay for small molecule agonists of the p53 signaling pathway (AID 651631; calls by dose curve; note: nearly all actives have a fitted effect of over 15% in size)
How it was run: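 HCT-116 p53RE-bla reporter line, 16 h compound treatment at 37 °C, then fluorescence after 2 h with B/G FRET substrate.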

[2] = qHTS assay for small molecules that induce genotoxicity in human embryonic kidney cells expressing luciferase-tagged ATAD5 (AID 651632); note: nearly all actives have a fitted effect of over 15% in size; note: potency is the fitted concentration of half-maximal effect
How it was run: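 HEK293T cells carrying luciferase-tagged ATAD5 were given compound or DMSO vehicle and incubated 16 hr at 37C, 5% CO2. Luciferase activity was read after 30 min at room temperature with Amplite; a rise signals genotoxic stress.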

[3] = qHTS assay for small molecule agonists of the p53 signaling pathway - cell viability (AID 651633; calls by dose curve;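 note: p53RE-bla HCT reporter cells with a stable beta-lactamase p53 reporter; series mostly up to about 83 µM; nearly all actives have a fitted effect of over 30% in size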)
How it was run: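 p53RE-bla cells were treated with compound for 16 hours at 37 C. Cytotoxicity was then measured as CellTiter-Glo luminescence after 30 min at room temperature.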

[4] = qHTS assay for small molecules that induce genotoxicity in human embryonic kidney cells expressing luciferase-tagged ATAD5 - cell viability (AID 651634; calls by dose curve; note: nearly all actives have a fitted effect of over 25% in size)
How it was run: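 HEK293T cells carrying luciferase-tagged ATAD5, 2,000 cells/well, exposed to compound for 15.5 hr at 37C. Viability read as live-cell protease activity by CellTiter-Fluor fluorescence after 30 min at 37C.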

[5] = qHTS assay for small molecule disruptors of the mitochondrial membrane potential - cell viability (AID 720634; calls by dose curve;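 note: human HepG2 liver cancer cells; series mostly up to about 83 µM; nearly all actives have a fitted effect of over 20% in size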)
How it was run: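 HepG2 cells, 2,000 per well, attached overnight, then treated 1 hr at 37 C, 5% CO2. Viability read as ATP by CellTiter-Glo luminescence after 30 min at room temperature. Read in the same wells as the m-MPI membrane-potential dye assay.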

[6] = qHTS assay for small molecule disruptors of the mitochondrial membrane potential (AID 720635); note: potency is the fitted concentration of half-maximal effect
How it was run: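 HepG2 cells exposed to compound 1 hr at 37C, then Mito-MPS dye 30 min. Ratio read of aggregate (540/590 nm) versus monomer (490/535 nm) fluorescence.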

[7] = qHTS assay to test for compound auto fluorescence at 590 nm (red) in HepG2 cells (AID 720674)
How it was run: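 Seeding: 2,000 HepG2 cells/well, MEM/10% FBS, overnight 37 C. Dosing: compound vs DMSO. Incubation: 1 hr, 37 C, 5% CO2. Read: fluorescence 540 ex/590 em, Rose Bengal sodium as red reference.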

[8] = qHTS assay to test for compound auto fluorescence at 535 nm (green) in HepG2 cells (AID 720675)
[9] = qHTS assay to test for compound auto fluorescence at 460 nm (blue) in HEK293 cells (AID 720678)
How it was run: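 HEK293, 2,000 cells/well, 10% dialyzed FBS; attach 4-5 hr 37C; pin compound or DMSO; o/n 37C/5% CO2; fluorescence 405/460 nm; triamterene-equivalent units.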

[10] = qHTS assay to test for compound auto fluorescence at 590 nm (red) in HEK293 cells (AID 720679)
How it was run: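 Intensity at 540nm excitation and 590nm emission is reported as Rose Bengal sodium-equivalent autofluorescence. Measurements followed overnight exposure (37C, 5% CO2) of HEK293 cells, 2,000 per well, to 23 nL compound.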

[11] = qHTS assay to test for compound auto fluorescence at 535 nm (green) in HEK293 cells (AID 720680)
[12] = qHTS assay to test for compound auto fluorescence at 460 nm (blue) in HEK293 cell free culture (AID 720681)
How it was run: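 Compounds were added to cell-free DMEM with 10% FBS and fluorescence read directly. The blue channel used 405 nm excitation and 460 nm emission, with triamterene as the reference fluorophore.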

[13] = qHTS assay to test for compound auto fluorescence at 535 nm (green) in HEK293 cell free culture (AID 720682)
How it was run: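 Steps: dispense DMEM/10% FBS into empty wells; pin in compound or DMSO; measure fluorescence at 485/535 nm. Values are fluorescein equivalents.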

[14] = qHTS assay to test for compound auto fluorescence at 590 nm (red) in HepG2 cell free culture (AID 720684)
How it was run: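 Compound was pinned into wells holding MEM with 10% FBS and no cells, and red fluorescence was read at Ex/Em 540/590 nm. Signal is expressed as auto fluorescence equivalency relative to Rose Bengal sodium.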

[15] = qHTS assay to test for compound auto fluorescence at 460 nm (blue) in HepG2 cell free culture (AID 720685)
How it was run: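 Compound (23 nL) or DMSO pinned into cell-free MEM with 10% FBS; blue fluorescence read at 405/460 nm excitation/emission, expressed as auto-fluorescence equivalency to triamterene.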

[16] = qHTS assay to test for compound auto fluorescence at 535 nm (green) in HepG2 cell free culture (AID 720686)
[17] = qHTS assay to test for compound auto fluorescence at 460 nm (blue) in HepG2 cells (AID 720687)
How it was run: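 HepG2 cells in MEM with 10% FBS, attached overnight at 37 C, were exposed to compound or DMSO for 1 hr at 37 C, 5% CO2. Blue fluorescence was read at 405/460 nm, with triamterene as reference fluorophore.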

[18] = biological target: Glucocorticoid receptor (Homo sapiens) (UniProt P04150); test: qHTS assay to identify small molecule agonists of the glucocorticoid receptor (GR) signaling pathway (AID 720691; active = well fitted activation curve with a large enough effect in the signal ratio in the repeat runs, not every such curve was filed as active; the % refers to the signal ratio)
Sequence of Glucocorticoid receptor (Homo sapiens) (P04150 whole entry, looked up): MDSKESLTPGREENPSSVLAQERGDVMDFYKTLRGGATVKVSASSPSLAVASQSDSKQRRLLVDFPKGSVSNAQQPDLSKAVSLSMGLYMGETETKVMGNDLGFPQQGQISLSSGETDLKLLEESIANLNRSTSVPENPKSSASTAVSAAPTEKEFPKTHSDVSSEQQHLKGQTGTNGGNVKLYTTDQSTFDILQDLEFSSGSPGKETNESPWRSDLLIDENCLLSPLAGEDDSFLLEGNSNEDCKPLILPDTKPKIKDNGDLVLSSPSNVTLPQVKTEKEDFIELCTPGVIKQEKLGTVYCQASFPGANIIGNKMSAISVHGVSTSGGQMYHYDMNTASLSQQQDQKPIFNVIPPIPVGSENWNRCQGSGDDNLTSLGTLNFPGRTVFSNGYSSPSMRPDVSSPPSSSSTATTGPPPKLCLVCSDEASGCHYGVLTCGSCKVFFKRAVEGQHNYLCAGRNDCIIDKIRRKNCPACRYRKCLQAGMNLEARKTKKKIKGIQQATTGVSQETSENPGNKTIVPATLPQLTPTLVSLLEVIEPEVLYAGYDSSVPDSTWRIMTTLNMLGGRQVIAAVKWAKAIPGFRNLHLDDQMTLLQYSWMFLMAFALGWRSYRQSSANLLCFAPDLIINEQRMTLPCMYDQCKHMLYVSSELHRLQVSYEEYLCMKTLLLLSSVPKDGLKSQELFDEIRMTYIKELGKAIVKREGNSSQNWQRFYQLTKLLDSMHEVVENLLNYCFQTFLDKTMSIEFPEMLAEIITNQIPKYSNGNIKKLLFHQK
How it was run: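 GR-bla HeLa cells carrying a GRE-driven beta-lactamase reporter, exposed to compounds for 18 h at 37 C. Reporter activation read as fluorescence after 2 h with LiveBLAzer B/G FRET substrate at room temperature.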

[19] = qHTS assay to test for compound auto fluorescence at 590 nm (red) in HEK293 cell free culture (AID 720683)
How it was run: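 Cell-free wells of DMEM with 10% FBS received compound, and intrinsic fluorescence was read at excitation/emission 540/590 nm. Values expressed as equivalence to Rose Bengal sodium.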

[20] = biological target: Glucocorticoid receptor (Homo sapiens) (UniProt P04150); test: qHTS assay to identify small molecule antagonists of the glucocorticoid receptor (GR) signaling pathway (AID 720692; active = well fitted inhibition curve with a large enough effect in the signal ratio in the repeat runs, not every such curve was filed as active; the % refers to the signal ratio)
How it was run: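 GR-bla HeLa cells carrying a GRE-driven beta-lactamase reporter received compound after 4 h plating, then dexamethasone (5 nM final). After 18 h at 37C, the FRET substrate was loaded for 2 h at room temperature and fluorescence read.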
% is set by controls: 0 for no effect and ±100 for the full control effect.

CCCCNC(=S)NCCCC
inactive: Potency [1] | Potency [2] | Potency [3] | Potency [4] | Potency [5] | Potency [6] | outcome [7] | outcome [8] | outcome [9] | outcome [10] | outcome [11] | outcome [12] | outcome [13] | outcome [14] | outcome [15] | outcome [16] | outcome [17] | Potency [18]

FC(F)(F)C(F)(F)C(F)(F)C(F)(F)C(F)(F)C(F)(F)C(F)(F)C(F)(F)Br
inactive: Potency [1] | Potency [2] | Potency [3] | Potency [4] | Potency [5] | Potency [6] | outcome [7] | outcome [8] | outcome [9] | outcome [10] | outcome [11] | outcome [12] | outcome [13] | outcome [19] | outcome [15] | outcome [16] | outcome [17] | Potency [18] | Potency [20]

NCCCN1CCN(CCCN)CC1
inactive: Potency [1] | Potency [2] | Potency [3] | Potency [4] | Potency [5] | Potency [6] | outcome [7] | outcome [8] | outcome [9] | outcome [10] | outcome [11] | outcome [12] | outcome [13] | outcome [14] | outcome [15] | outcome [16] | outcome [17] | Potency [18] | Potency [20]

C=C(C)C(=O)OCCOP(=O)(O)O
inactive: Potency [1] | Potency [2] | Potency [3] | Potency [4] | Potency [5] | Potency [6] | outcome [7] | outcome [8] | outcome [9] | outcome [10] | outcome [11] | outcome [12] | outcome [19] | outcome [14] | outcome [15] | outcome [16] | outcome [17] | Potency [18] | Potency [20]

CN(C)Cc1ccccc1
inactive: Potency [1] | Potency [2] | Potency [3] | Potency [4] | Potency [5] | Potency [6] | outcome [7] | outcome [8] | outcome [9] | outcome [10] | outcome [11] | outcome [12] | outcome [19] | outcome [14] | outcome [15] | outcome [16] | outcome [17] | Potency [18] | Potency [20]

Nc1cccc(S(=O)(=O)O)c1
active: Potency [6] 0.0972 µM
inactive: Potency [1] | Potency [2] | Potency [3] | Potency [4] | Potency [5] | outcome [7] | outcome [8] | outcome [9] | outcome [10] | outcome [11] | outcome [12] | outcome [19] | outcome [15] | outcome [16] | outcome [17] | Potency [18]

CCCc1c2oc(C(=O)O)cc(=O)c2cc2c(=O)cc(C(=O)O)n(CC)c12
inactive: Potency [1] | Potency [2] | Potency [3] | Potency [4] | Potency [5] | Potency [6] | outcome [7] | outcome [8] | outcome [9] | outcome [10] | outcome [12] | outcome [13] | outcome [14] | outcome [15] | outcome [16] | outcome [17] | Potency [18] | Potency [20]

C=CC1CO1 (centres undefined)
inactive: Potency [1] | Potency [2] | Potency [3] | Potency [4] | Potency [5] | Potency [6] | outcome [7] | outcome [8] | outcome [9] | outcome [10] | outcome [11] | outcome [12] | outcome [19] | outcome [16] | outcome [17] | Potency [18]

CC(C)(C)c1ccc(OC(=O)c2ccccc2O)cc1
inactive: Potency [1] | Potency [3] | Potency [4] | Potency [5] | outcome [7] | outcome [8] | outcome [9] | outcome [10] | outcome [12] | outcome [13] | outcome [14] | outcome [16] | outcome [17] | Potency [18]
active: Potency [2] 21.7 µM | Potency [6] 24.3 µM

Oc1ccccc1C=NCc1ccccc1
inactive: Potency [1] | Potency [2] | Potency [3] | Potency [4] | Potency [5] | outcome [7] | outcome [8] | outcome [9] | outcome [10] | outcome [11] | outcome [12] | outcome [13] | outcome [19] | outcome [15] | outcome [16] | outcome [17] | Potency [18] | Potency [20]
active: Potency [6] 21.1 µM

CCC(=O)O[C@]1(C(=O)SCF)[C@H](C)C[C@H]2[C@@H]3C[C@H](F)C4=CC(=O)C=C[C@]4(C)[C@@]3(F)[C@@H](O)C[C@@]21C
inactive: Potency [1] | Potency [2] | Potency [3] | Potency [4] | Potency [5] | fluorescence, relative to Rose Bengal [7] -0.521% [at 18.6 µM] | fluorescence, % of fluorescein control [8] 0.0108% [at 18.6 µM] | fluorescence, % of triamterene [9] 0.0153% [at 18.6 µM] | fluorescence, % of fluorescent control [10] -0.0536% [at 18.6 µM] | fluorescence, % of fluorescein [11] 0.0173% [at 18.6 µM] | fluorescence, % of fluorescent control [12] 0.0707% [at 18.6 µM] | activity change [13] 0.0558% [at 18.6 µM] | fluorescence, % of Rose Bengal [14] 0.622% [at 18.6 µM] | fluorescence, % of fluorescent control [15] 0.0563% [at 18.6 µM] | fluorescence, % of fluorescein control [16] 0.0971% [at 18.6 µM] | fluorescence, % of fluorescent control [17] -0.137% [at 18.6 µM]
active: Potency [6] 7.17 µM

CC(C)C(=O)OCC(C)(C)C(O)C(C)C (centres undefined)
inactive: Potency [1] | Potency [2] | Potency [3] | Potency [4] | Potency [5] | Potency [6] | outcome [7] | outcome [8] | outcome [9] | outcome [10] | outcome [11] | outcome [12] | outcome [13] | outcome [19] | outcome [15] | outcome [16] | Potency [18]

COc1nc(C)nc(NC(=O)NS(=O)(=O)c2ccccc2OCCCl)n1
inactive: Potency [1] | Potency [2] | Potency [3] | Potency [4] | Potency [5] | Potency [6] | outcome [7] | outcome [8] | outcome [9] | outcome [10] | outcome [11] | outcome [12] | outcome [19] | outcome [14] | outcome [15] | outcome [16] | outcome [17] | Potency [18]

CCCCCCCCCC/C=C/C#N
inactive: Potency [1] | Potency [2] | Potency [3] | Potency [4] | Potency [5] | Potency [6] | outcome [7] | outcome [8] | outcome [9] | outcome [10] | outcome [11] | outcome [13] | outcome [19] | outcome [14] | outcome [15] | outcome [16] | outcome [17]
